Here are results for 26 molecules from PMC9911399, “Two distinct binding modes provide the RNA-binding protein RbFox with extraordinary sequence specificity”.

T1: RBFOX1 RRM (Homo sapiens, UniProt Q9NWB1 109-208)
T1 sequence: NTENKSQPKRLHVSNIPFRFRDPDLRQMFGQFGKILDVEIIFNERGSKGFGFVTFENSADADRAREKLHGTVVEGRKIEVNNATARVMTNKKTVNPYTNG

B1: GGGCCUG (DNA:RNA)
RNA: GGGAGACCGGAAUUCAGAUUGUCCGGGCCUGUUAAAUCCCGUCGUAGCCACCA
DNA 1: CAATCTGAATTCCGGTCTCCC
DNA 2: TGGTGGCTACGACGGGATT
B2: GGGGCCC (DNA:RNA)
RNA: B1 RNA with C28G, U30C, G31C
DNA 1: CAATCTGAATTCCGGTCTCCC
DNA 2: TGGTGGCTACGACGGGATT
B3: GGGCCCU (DNA:RNA)
RNA: B1 RNA with U30C, G31U
DNA 1: CAATCTGAATTCCGGTCTCCC
DNA 2: TGGTGGCTACGACGGGATT
B4: CGGCCUG (DNA:RNA)
RNA: B1 RNA with G25C
DNA 1: CAATCTGAATTCCGGTCTCCC
DNA 2: TGGTGGCTACGACGGGATT
B5: CGGGCCG (DNA:RNA)
RNA: B1 RNA with G25C, C28G, U30C
DNA 1: CAATCTGAATTCCGGTCTCCC
DNA 2: TGGTGGCTACGACGGGATT
B6: GGGGCCG (DNA:RNA)
RNA: B1 RNA with C28G, U30C
DNA 1: CAATCTGAATTCCGGTCTCCC
DNA 2: TGGTGGCTACGACGGGATT
B7: GGGGGCC (DNA:RNA)
RNA: B1 RNA with C28G, C29G, U30C, G31C
DNA 1: CAATCTGAATTCCGGTCTCCC
DNA 2: TGGTGGCTACGACGGGATT
B8: GGGCCGU (DNA:RNA)
RNA: B1 RNA with U30G, G31U
DNA 1: CAATCTGAATTCCGGTCTCCC
DNA 2: TGGTGGCTACGACGGGATT
B9: CGGGCCC (DNA:RNA)
RNA: B1 RNA with G25C, C28G, U30C, G31C
DNA 1: CAATCTGAATTCCGGTCTCCC
DNA 2: TGGTGGCTACGACGGGATT
B10: CACCUAU (DNA:RNA)
RNA: B1 RNA with G25C, G26A, G27C, C29U, U30A, G31U
DNA 1: CAATCTGAATTCCGGTCTCCC
DNA 2: TGGTGGCTACGACGGGATT
B11: AAGUACA (DNA:RNA)
RNA: B1 RNA with G25A, G26A, C28U, C29A, U30C, G31A
DNA 1: CAATCTGAATTCCGGTCTCCC
DNA 2: TGGTGGCTACGACGGGATT
B12: UGCGGAA (DNA:RNA)
RNA: B1 RNA with G25U, G27C, C28G, C29G, U30A, G31A
DNA 1: CAATCTGAATTCCGGTCTCCC
DNA 2: TGGTGGCTACGACGGGATT
B13: UCAUCGU (DNA:RNA)
RNA: B1 RNA with G25U, G26C, G27A, C28U, U30G, G31U
DNA 1: CAATCTGAATTCCGGTCTCCC
DNA 2: TGGTGGCTACGACGGGATT
B14: AUAAGUU (DNA:RNA)
RNA: B1 RNA with G25A, G26U, G27A, C28A, C29G, G31U
DNA 1: CAATCTGAATTCCGGTCTCCC
DNA 2: TGGTGGCTACGACGGGATT
B15: UGAGCCA (DNA:RNA)
RNA: B1 RNA with G25U, G27A, C28G, U30C, G31A
DNA 1: CAATCTGAATTCCGGTCTCCC
DNA 2: TGGTGGCTACGACGGGATT
B16: ACAUCCA (DNA:RNA)
RNA: B1 RNA with G25A, G26C, G27A, C28U, U30C, G31A
DNA 1: CAATCTGAATTCCGGTCTCCC
DNA 2: TGGTGGCTACGACGGGATT
B17: UUUGAUA (DNA:RNA)
RNA: B1 RNA with G25U, G26U, G27U, C28G, C29A, G31A
DNA 1: CAATCTGAATTCCGGTCTCCC
DNA 2: TGGTGGCTACGACGGGATT
B18: GGGACUG (DNA:RNA)
RNA: B1 RNA with C28A
DNA 1: CAATCTGAATTCCGGTCTCCC
DNA 2: TGGTGGCTACGACGGGATT
B19: UGUGGAC (DNA:RNA)
RNA: B1 RNA with G25U, G27U, C28G, C29G, U30A, G31C
DNA 1: CAATCTGAATTCCGGTCTCCC
DNA 2: TGGTGGCTACGACGGGATT
B20: UGGAGAC (DNA:RNA)
RNA: B1 RNA with G25U, C28A, C29G, U30A, G31C
DNA 1: CAATCTGAATTCCGGTCTCCC
DNA 2: TGGTGGCTACGACGGGATT
B21: CAGACUG (DNA:RNA)
RNA: B1 RNA with G25C, G26A, C28A
DNA 1: CAATCTGAATTCCGGTCTCCC
DNA 2: TGGTGGCTACGACGGGATT
B22: UGGACUG (DNA:RNA)
RNA: B1 RNA with G25U, C28A
DNA 1: CAATCTGAATTCCGGTCTCCC
DNA 2: TGGTGGCTACGACGGGATT
B23: GGGACCG (DNA:RNA)
RNA: B1 RNA with C28A, U30C
DNA 1: CAATCTGAATTCCGGTCTCCC
DNA 2: TGGTGGCTACGACGGGATT
B24: AGGACUG (DNA:RNA)
RNA: B1 RNA with G25A, C28A
DNA 1: CAATCTGAATTCCGGTCTCCC
DNA 2: TGGTGGCTACGACGGGATT
B25: GGACUGU (DNA:RNA)
RNA: B1 RNA with G27A, C29U, U30G, G31U
DNA 1: CAATCTGAATTCCGGTCTCCC
DNA 2: TGGTGGCTACGACGGGATT
B26: CGGACUG (DNA:RNA)
RNA: B1 RNA with G25C, C28A
DNA 1: CAATCTGAATTCCGGTCTCCC
DNA 2: TGGTGGCTACGACGGGATT

Positions count from the first letter of the chain named. In all, about 16,000 sequences were measured (“ka relative to ugcaugu”: median about 0.0091, highest 2% from about 0.032 on). Shown is part of a subset that was picked to be rich in the highest values.

The experiment deals with T1, RBFOX1 RRM. Description: EMSA; HiTS-Eq, 1 nM pool, 10 min; buffer printed only for the single-RNA assays: 10 mM Tris pH 7.5, 150 mM NaCl, 3.4 mM EDTA, 0.001% NP-40, 30 C. The settings on record: tags: His6 N-terminal (pET28a); label: 5' 32P. In short, it runs like this:
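Relative association constants, normalised to the cognate motif, were derived by comparing read counts of each RNA species with those of the control reaction. The RNA sequenced was the free fraction, separated by 8% native PAGE after a 10 min equilibration in 50 µL of 1 nM 5′-radiolabelled RNA (7 randomized nucleotides) with increasing concentrations of purified wild-type or mutant RbFox RRM.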
In general terms: A gel shift assay detects complexes by their altered migration in electrophoresis.
Turning to B1, the binding signal was 0.0377 KA relative to UGCAUGU.

As to B2, the binding signal is 0.0409 KA relative to UGCAUGU.

Take B3: the binding signal is 0.00615 KA relative to UGCAUGU.

As for B4, the binding signal was 0.0257 KA relative to UGCAUGU.

Turning to B5, the binding signal is 0.0351 KA relative to UGCAUGU.

Take B6: the binding signal was 0.027 KA relative to UGCAUGU.

In the case of B7, the binding signal is 0.0256 KA relative to UGCAUGU.

In the case of B8, the binding signal was 0.0153 KA relative to UGCAUGU.

As for B9, the binding signal is 0.0176 KA relative to UGCAUGU.

In the case of B10, the binding signal is 0.000316 KA relative to UGCAUGU.

Consider B11, for which the binding signal was 0.00261 KA relative to UGCAUGU.

Take B12: the binding signal was 0.0165 KA relative to UGCAUGU.

Turning to B13, the binding signal is 0.0124 KA relative to UGCAUGU.

Regarding B14, the binding signal was 0.00282 KA relative to UGCAUGU.

As for B15, the binding signal was 0.00784 KA relative to UGCAUGU.

As to B16, the binding signal was 0.000399 KA relative to UGCAUGU.

For the molecule B17, the binding signal is 0.0145 KA relative to UGCAUGU.

For the molecule B18, the binding signal was 0.0322 KA relative to UGCAUGU.

As to B19, the binding signal was 0.00524 KA relative to UGCAUGU.

On to B20, for which the binding signal is 0.007 KA relative to UGCAUGU.

B21: the binding signal is 0.0132 KA relative to UGCAUGU.

For B22, the binding signal was 0.0448 KA relative to UGCAUGU.

With B23, the binding signal was 0.0273 KA relative to UGCAUGU.

On to B24, for which the binding signal is 0.0275 KA relative to UGCAUGU.

Consider B25, for which the binding signal is 0.0223 KA relative to UGCAUGU.

Consider B26, for which the binding signal was 0.0352 KA relative to UGCAUGU.
